Measurements from PubChem BioAssay (EPA / NIEHS).
Records with an inconclusive call do not appear. Calls of active or inactive are those of the source. The calls were made as follows, unless noted: active = hit-call score of the fitted dose curve at least 0.9, where 1 is the maximum; inactive = score below 0.9.

Experiments:
[1] = TAMU_PeakParms_SingleDonor1434_Chronotropy: Texas A&M University (TAMU) 1.5-hr Human Induced Pluripotent Stem Cell (iPSC)-derived Cardiomyocytes Calcium (Ca+2) Flux Assay for Cardiotoxicity: Chronotropy (changes in peak frequency) (AID 2284217); conditions: actives raise or lower the signal
In short: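 Beat rate, as mean Ca2+-flux peak frequency, was read from donor 1434 iPSC cardiomyocytes 90 min after exposure to 0.2–100 uM test chemical (0.5% DMSO). Wells that stopped beating were excluded; EC05 from bidirectional DMSO-referenced fitting.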

[2] = CCTE_Mundy_HCI_Cortical_Synap_Neur_Matur_NeuriteLength: CCTE's Synaptogenesis and Neurite Maturation Assay in rat cortical cells for Neurite Length, Mundy Lab (AID 2284214)
In short: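 Cultures of rat primary cortical cells received chemical at DIV 7 and were fixed at DIV 12, after glial arrest with AraC at DIV 5. Neurite length was measured by automated imaging of MAP2 immunofluorescence.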

[3] = CCTE_Mundy_HCI_Cortical_Synap_Neur_Matur_NeuriteSpotCountPerNeuron: CCTE's Synaptogenesis and Neurite Maturation Assay in rat cortical cells for Neurite Spot Count per Neuron Count, Mundy Lab (AID 2284215)
In short: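 Read-out: neurite-associated synaptophysin puncta per neuron, imaged by high-content analysis after MAP2, synaptophysin and Hoechst staining. Rat primary cortical cultures, dosed DIV 7 through DIV 12; DMSO served as baseline.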

[4] = CCTE_Mundy_HCI_Cortical_Synap_Neur_Matur_SynapseCount: CCTE's Synaptogenesis and Neurite Maturation Assay in rat cortical cells for Synapse Count, Mundy Lab (AID 2284218)
Protocol: CCTE_Mundy_HCI_Cortical_Synap&Neurite_Matur is a multiplexed, cell-based-readout assay that uses rat primary cortical cells with measurements taken at 288.33 hours after chemical dosing in a microplate: 96-well plate.CCTE_Mundy_HCI_Cortical_Synap_Neur_Matur_SynapseCount is one of eight components of the CCTE_Mundy_HCI_Cortical_Synap&Neurite_Matur assay. It measures synaptogenesis and neurite maturation related to number of synapses per neuron using High Content Imaging of fluorescently labelled markers.[…] Using a type of morphology reporter, loss -of-signal activity can be used to understand developmental effects.
Cells are plated onto 96 well plates and allowed 2 hr for attachment to the substrate. At days in vitro (DIV) 5, Cytosine Arabinoside (AraC) is added to arrest glial cell growth. Chemicals are dosed and a media change is performed at DIV 7 of differentiation and is continued through DIV 12 when the experiment is terminated. Cells are fixed with […] and Hoechst Dye. Cells are stained using Millipore Mouse anti-MAP2MAB3418 (1:800) and Millipore Rabbit anti-Synaptophysinsc-1750 (1:250) primary antibodies and Alexa Fluor-488 goat anti-mouse and AlexaFluor-546 goat anti-rabbit secondary antibodies to label neuronal cell nuclei, synapses and neurites. A Cellomics ArrayScan VTi HCS Reader is used for automated image acquisition and analysis of neurite outgrowth.

[5] = CCTE_Mundy_HCI_Cortical_Synap_Neur_Matur_NeuriteCount: CCTE's Synaptogenesis and Neurite Maturation Assay in rat cortical cells for Neurite Count, Mundy Lab (AID 2284222);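 also: exposure from day 7 to day 12 in vitro with readout at day 12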
In short: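 Rat cortical neurons, 96-well; AraC DIV 5; chemical + media change DIV 7; end DIV 12. Fix PFA/Hoechst, anti-MAP2 + anti-synaptophysin IF. HCI neurite count vs DMSO baseline.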

[6] = CCTE_Mundy_HCI_Cortical_Synap_Neur_Matur_CellBodySpotCount: CCTE's Synaptogenesis and Neurite Maturation Assay in rat cortical cells for Cell Body Spot Count, Mundy Lab (AID 2284223)
In short: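 Read-out: cell body-associated synaptophysin puncta per neuron, imaged after MAP2, synaptophysin and Hoechst staining. Rat cortical cells, AraC DIV 5, chemical dosing DIV 7, fixation DIV 12. Activity fitted in positive direction relative to DMSO baseline.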

[7] = CCTE_Mundy_HCI_hNP1_Pro_ResponderAvgInten: CCTE's Proliferation Assay in human neuroprogenitor cells, Mundy Lab (AID 2284224; active = hit-call score of the fitted dose curve at least 0.9, where 1 is the maximum;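 also: human neural progenitor cells hNP1 derived from WA09 embryonic stem cells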)
In short: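 Proliferation was scored as BrdU labelling intensity in human neural progenitors derived from WA09 embryonic cells, measured 26.25 hours after chemical dosing. Activity was fitted relative to DMSO.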

[8] = CCTE_Mundy_HCI_hN2_NOG_NeuriteCount: CCTE's Neurite Outgrowth Assay in human hN2 cells for Neurite Count, Mundy Lab (AID 2284219; active = hit-call score of the fitted dose curve at least 0.9, where 1 is the maximum)
In short: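 In this morphology assay, hNP1-derived neurons received test chemical 2 h post-plating and were fixed two days later in warm paraformaldehyde/sucrose containing Hoechst 33342. Neurites, labelled by rabbit anti-βIII-tubulin (1:800) and Alexa Fluor-488 (1:500), were counted automatically.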

[9] = CCTE_Mundy_HCI_hN2_NOG_NeuriteLength: CCTE's Neurite Outgrowth Assay in human hN2 cells for Neurite Length, Mundy Lab (AID 2284220; active = hit-call score of the fitted dose curve at least 0.9, where 1 is the maximum)
Protocol: CCTE_Mundy_HCI_hN2_NOG is a multiplexed, cell-based-readout assay that uses immature neurons derived from hNP1 neuroprogenitor cells with measurements taken at 50.33 hours after chemical dosing in a microplate: 96-well plate.CCTE_Mundy_HCI_hN2_NOG_NeuriteLength is one of four components of the CCTE_Mundy_HCI_hN2_NOG assay. It measures neurite outgrowth related to neurite length using High Content Imaging of fluorescently labelled markers.[…] Using a type of morphology reporter, loss -of-signal activity can be used to understand developmental effects.
Exposure starts 2 hours post-plating by adding 10 ul of the working solution to 90 ul of media in the wells for a 1/10 dilution. Forty-eight hours after chemical treatment cells are fixed by direct addition of 100 ul of warm (37C) Dulbecco's phosphate buffered saline (DPBS) fixative solution containing 8% paraformaldehyde, 8% sucrose, and 0.1% of 3 mg/ml Hoechst 33342 into each well. Primary antibodies are prepared by dilution in Immunocytochemical Staining Buffer (ISB), 10X Dulbecco's PBS, 0.1% Saponin, 5% Bovine Serum Albumin, 0.5% NaN3 (Sodium Azide) and betaIII-tubulin (rabbit anti-betaIII-tubulin, 1:800) followed by Alexa Fluor-488 secondary (1:500) to label neuronal cell bodies and neurites. A Cellomics ArrayScan VTi HCS Reader is used for automated image acquisition and analysis of neurite outgrowth.

[10] = CCTE_Mundy_HCI_hN2_NOG_NeuronCount: CCTE's Neurite Outgrowth Assay in human hN2 cells for Neuron Count, Mundy Lab (AID 2284221; active = hit-call score of the fitted dose curve at least 0.9, where 1 is the maximum)
In short: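 Read-out is the number of betaIII-tubulin-positive neurons imaged by automated high-content analysis, with DMSO as negative control.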

Measured: AC50

CCOc1ccc2c(c1)C(C)=CC(C)(C)N2
inactive: [1]

CC(=O)Oc1ccccc1C(=O)O
inactive: [2] | [3] | [1] | [4] | [5] | [6]

C[Si]1(C)O[Si](C)(C)O[Si](C)(C)O[Si](C)(C)O1
inactive: [2] | [3] | [4] | [5] | [6] | [7]

O=C(O)CCCCC(=O)O
inactive: [1]

O=c1[nH]cc(F)c(=O)[nH]1
inactive: [2] | [3] | [1] | [4] | [8] | [9] | [6]
active: [10] 2.34 µM | [7] 4.62 µM

OC[C@@H](O)[C@@H](O)[C@H](O)[C@H](O)CO
inactive: [2] | [3] | [5] | [6]
active: [4] 0.0648 µM

COC(=O)c1ccc(O)cc1
active: [1] 50 µM

CCCc1cc(=O)[nH]c(=S)[nH]1
inactive: [2] | [3] | [1] | [4] | [8] | [9] | [10] | [6]
